Measurements: PubChem BioAssay AID748 (Sanford-Burnham Center for Chemical Genomics, 2007)
Among all 96,000 compounds or so, about 100 (0.1%) were called active.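 Rule for the calls: active = displacement above 50% at 20 µM plus a fluorescence interference ratio under 1.5; inactive = the rest.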 What follows is part of a selection rich in actives, with near analogues and random picks from the rest. Measured potencies and affinities stand elsewhere.

molecular target: Bcl-2-like protein 10 (Homo sapiens) (UniProt Q9HD36); experiment: displacers of TR3 peptide from Bcl-B, primary screen, selectivity assay for Bfl-1 inhibitor project, biochemical, fluorescence polarization, FITC-TR3 peptide (AID 748); conditions: FP displacement of FITC-TR3 peptide from Bcl-B; at 20 µM; active compounds read high;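 note: plate controls were wells without compound for no effect and wells lacking Bcl-B protein for full effect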

displacement, inactive:
CC(=O)Nc1ccc(NC(=O)Cn2cc3c(n2)CCCC3)cc1 -10.4%
O=C(CN1C(=O)NC2(CCc3ccccc32)C1=O)c1ccc2c(c1)OCCO2 (configuration not stated) -13.7%
Cc1cc(=O)oc2cc(OCC(=O)N3CCc4ccccc4C3)ccc12 -2.9%
O=C1CCCC2=C1C(c1ccco1)Nc1ccc(C(=O)c3ccccc3)cc1N2 (configuration not stated) 22.2%
Cc1ccc(Cl)cc1N1CCN(C(=O)c2cn(C)c(=O)c3c2c2ccccc2n3C)CC1 -4.3%
CC(C)(C)C(=O)Nc1nc(C2CCCN2S(=O)(=O)c2ccc(Cl)cc2)cs1 (configuration not stated) -7.5%
Cc1cc(=O)n2c3c(cccc13)CCC2 -9.7%
CC1(C)Cc2nc3nc(SCC(=O)NCc4ccccc4)n(-c4ccccc4)c(=O)c3cc2CO1 -3.5%
CCOC(=O)C(C(=O)OCC)c1cc(Br)c2noc3c2c1C(=O)c1ccccc1-3 -31.4%
Cc1nnc(NC(=O)COc2ccccc2)s1 -16.7%
O=C(O)C(Cc1ccccc1)N1C(=O)c2ccccc2C1=O (configuration not stated) 9.7%
COCCNC(=O)CCCn1c(=O)c2ccccc2n(CC(=O)NCCC2=CCCCC2)c1=O -8.5%
CCOc1cc(/C=C2\SC(=S)N(Nc3ccccc3)C2=O)ccc1O -87.6%
COC(=O)c1ccccc1OCC(=O)NC1CCCCC1 -0.5%
CCC(=O)c1cc(-c2nc3ccccc3n2C)n(C)c1 3.7%
CCS(=O)(=O)N1Cc2ccccc2CC1C(=O)N1CCN(c2ccccc2)CC1 (configuration not stated) 27%
COc1ccc2nc(COC(=O)c3ccco3)c(C(C)=O)[n+]([O-])c2c1 10.7%
Cc1ccc(NC(=O)c2nc[nH]c2C(=O)Nc2ccc(C)cc2)cc1 4%
CCCSc1nc(N)c2c3c(sc2n1)CN(C)CC3 26.6%
CC(C)C1Nc2ccc(S(N)(=O)=O)cc2C2C=CCC21 (configuration not stated) 25.6%
ON=Cc1cccn1-c1ccccc1 3.4%
CCc1ccc(NC(=O)c2noc3c2CCCCC3)cc1 -3%
CC(=O)N1CCN(S(=O)(=O)c2ccc(S(=O)(=O)NC3CC3)cc2)CC1 -5.1%
NC(=O)C1c2ccccc2CSc2ccccc21 (configuration not stated) -22.4%
O=C(c1ccc(N2CCNCC2)cc1)c1cccnc1 -3.4%
COC(=O)c1oc2ccc(Br)cc2c1NC(=O)c1ccccc1 -10.4%
Cc1cc(NC(=O)COC(=O)[C@H](C)NC(=O)c2ccccc2)no1 11.4%
Cc1ccc(CC(=O)OCCNC(=O)c2cccnc2)cc1 1.8%
COc1cccc(NC(=O)C(NC2CCCC2)c2ccccc2)c1 (configuration not stated) 2.1%
Cc1nc(SCC(=O)NCc2ccco2)[nH]c(=O)c1C -5.3%
CCOC(=O)c1sc(/N=C/N(C)C)c(C(=O)OCC)c1C -16.8%
CCCCOC(=O)Cn1c(=O)n(CC(=O)OCCCC)c2ccccc21 3.3%
CC(=O)c1ccc2c(c1)C1C=CCC1C(c1ccncc1)N2 (configuration not stated) -8.3%
COC(=O)CSc1nnc(CNS(=O)(=O)c2ccc(Cl)cc2)n1C 8.2%
CC(=O)NC12CC3CC(C1)CC(C(=O)OCC(=O)Nc1ncc(Cl)cc1Cl)(C3)C2 40.7%
Cc1ccc(C=C2C(=O)c3ccccc3C2=O)s1 4.7%
CCOC(=O)c1cc(CC)sc1NC(=O)CCC(=O)O 1.7%
O=C1CCCN1c1ccc(Br)cc1 -0.3%
CCCN=C(C)c1c(-c2ccccc2)[nH]n(-c2nc3ccccc3s2)c1=O -6.3%
COC(=O)Cc1[nH]n(-c2nc3ccccc3s2)c(=O)c1C(C)=O -6.8%
Cc1cc(C)cc(OCC(=O)Nc2ccc(N3CCCC3)cc2)c1 17.3%
O=C(Nc1ccc(N2CCCC2)cc1)C(Cl)c1ccccc1 (configuration not stated) -13.8%
CC(C)(C)c1nnc2sc(SCCN3C(=O)c4ccccc4C3=O)nn2c1=O 2.7%
Cc1nnc2n(Cc3ccccc3)c(=O)c3c4c(sc3n12)COC(C)(C)C4 4.4%
C=CCn1c(SCC(=O)Nc2ncc(Cc3cc(Cl)ccc3Cl)s2)nnc1-c1ccncc1 -3.4%
COc1ccc(CCNc2nc3c(c(=O)n(C)c(=O)n3C)n2C)cc1OC 8.6%
CCOC(=O)c1[nH]c2c(c1C)C(=O)CC(c1ccco1)C2 (configuration not stated) 10.9%
CCOC(=O)c1[nH]c(C(=O)O)c(CCN(CC)CC)c1C 0.1%
COc1cccc(OCC(=O)NC2CCCCC2)c1 -1.4%
Cc1cc(Cl)cc(Cl)c1OCC(=O)NCc1ccco1 -20.9%
O=C1C(C=Nc2ccccc2O)=C(O)c2ccccc21 -6.7%
Cc1ccccc1C(=O)/C=C1/c2ccccc2CC(C)(C)N1C 4.3%
